Of roughly 7,900 targets only a part is listed; those with a hit were picked by preference. About 0.6% of all pairs of compound and target were hits. Unmarked numbers belong to inactive results.

Experimental findings from the supplement of paper PMC10849652 are described below.

What all share (test): log2 fold change, soluble protein after heating vs DMSO (PISA); higher = thermal stabilisation; K562 cells, 10 uM, 30 min; active = over 0.2 and 3.5 SD of the protein, either way, in both replicates (recomputed)
Compound in one assay: C#Cc1cccc(Nc2ncnc3cc(OCCOC)c(OCCOC)cc23)c1 [erlotinib]
In outline:
(§1)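 Soluble protein was defined as the supernatant after 21,000xg for 90 min. It came from K562 cells at 2×10^6 cells/mL given 10 μM compound for 30 min, heated in aliquots for 3 min across 48°C-58°C, pooled, and extracted in PBS with 0.5% NP-40 at 4°C, and was quantified by TMTpro 16plex LC-MS/MS with equalised channel sums. Thermal stability against control samples, from duplicates, is reported as log2 fold change.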

Compound in assay [1]: C/C(=N\NC(=O)C1=CC(=CC=C1)S(=O)(=O)N2CCOCC2)/C3=C(C=CC(=C3)Cl)O
In outline: as §1

Compound in assay [2]: C1=CC(=C(C=C1Cl)C2=NC3=NC=CN=C3C(=N2)NC4=CC=NC=C4)F
In outline: as §1

Compound in assay [3]: C1=CC(=CC=C1C2=NC3=C(N2)C=C(C=C3)C(=O)N)OC4=CC=C(C=C4)Cl
In outline: as §1

Compound in assay [4]: C1=CC2=C(C=CC(=C2)/C=C\3/C(=O)NC(=NCC4=CC=CS4)S3)N=C1
In outline:
as §1

Compound in assay [5]: C1=CC2=NC=CN=C2C=C1/C=C/3\C(=O)NC(=O)S3
In outline: as §1

Compound in assay [6]: C1=CC=C(C=C1)C2=NC(=C(N2)C3=CC=NC=C3)C4=CC(=C(C=C4)Cl)O
In outline: as §1

Compound in assay [7]: C1=CC=C2C(=C1)C3=NNC4=CC=CC(=C43)C2=O
In outline: as §1

Compound in assay [8]: C1CCN(C1)C(=O)NC2=CC=CC(=C2)NC3=NC=C(C(=N3)NCCC4=CN=CN4)Br
The gist of the method:
as §1

Compound in assay [9]: C1CN(CCC1(CC2=CC=C(C=C2)Cl)N)C3=NC=NC4=C3C=CN4
In outline:
as §1

Chain of UniProt Q00403 (Q00403 whole entry, looked up): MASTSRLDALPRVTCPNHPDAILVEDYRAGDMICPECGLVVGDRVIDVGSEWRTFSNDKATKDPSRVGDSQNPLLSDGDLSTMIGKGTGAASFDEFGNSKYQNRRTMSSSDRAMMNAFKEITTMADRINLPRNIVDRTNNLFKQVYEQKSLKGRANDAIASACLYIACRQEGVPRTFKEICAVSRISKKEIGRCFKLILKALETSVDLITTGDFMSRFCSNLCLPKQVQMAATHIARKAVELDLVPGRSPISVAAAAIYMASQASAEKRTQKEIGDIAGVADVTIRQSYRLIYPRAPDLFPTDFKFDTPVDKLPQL
Chain of UniProt Q8WUI4 (Q8WUI4 whole entry, looked up): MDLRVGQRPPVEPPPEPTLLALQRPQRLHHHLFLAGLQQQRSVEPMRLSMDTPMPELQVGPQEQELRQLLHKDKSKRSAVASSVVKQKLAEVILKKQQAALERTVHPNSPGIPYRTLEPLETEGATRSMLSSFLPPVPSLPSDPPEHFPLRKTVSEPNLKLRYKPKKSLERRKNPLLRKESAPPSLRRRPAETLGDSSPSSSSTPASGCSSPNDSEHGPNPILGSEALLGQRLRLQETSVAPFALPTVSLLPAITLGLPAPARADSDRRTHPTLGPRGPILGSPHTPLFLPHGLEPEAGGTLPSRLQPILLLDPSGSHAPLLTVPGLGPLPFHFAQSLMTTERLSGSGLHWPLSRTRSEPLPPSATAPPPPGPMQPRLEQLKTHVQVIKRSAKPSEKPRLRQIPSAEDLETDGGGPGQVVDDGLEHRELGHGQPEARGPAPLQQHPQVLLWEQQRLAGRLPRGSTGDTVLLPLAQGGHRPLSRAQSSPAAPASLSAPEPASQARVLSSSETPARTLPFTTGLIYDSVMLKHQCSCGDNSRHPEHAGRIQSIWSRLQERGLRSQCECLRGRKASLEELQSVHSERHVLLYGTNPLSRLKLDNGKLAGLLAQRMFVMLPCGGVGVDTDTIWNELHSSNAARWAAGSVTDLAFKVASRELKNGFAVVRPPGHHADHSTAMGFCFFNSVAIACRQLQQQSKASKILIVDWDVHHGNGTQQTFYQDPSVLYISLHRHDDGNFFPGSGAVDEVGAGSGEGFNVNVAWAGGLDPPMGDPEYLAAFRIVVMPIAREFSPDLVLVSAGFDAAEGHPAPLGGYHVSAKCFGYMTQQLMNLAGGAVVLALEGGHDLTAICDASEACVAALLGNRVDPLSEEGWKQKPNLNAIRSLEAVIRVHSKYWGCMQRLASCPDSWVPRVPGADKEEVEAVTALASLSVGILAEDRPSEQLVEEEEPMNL
Chain of UniProt P29083 (P29083 whole entry, looked up): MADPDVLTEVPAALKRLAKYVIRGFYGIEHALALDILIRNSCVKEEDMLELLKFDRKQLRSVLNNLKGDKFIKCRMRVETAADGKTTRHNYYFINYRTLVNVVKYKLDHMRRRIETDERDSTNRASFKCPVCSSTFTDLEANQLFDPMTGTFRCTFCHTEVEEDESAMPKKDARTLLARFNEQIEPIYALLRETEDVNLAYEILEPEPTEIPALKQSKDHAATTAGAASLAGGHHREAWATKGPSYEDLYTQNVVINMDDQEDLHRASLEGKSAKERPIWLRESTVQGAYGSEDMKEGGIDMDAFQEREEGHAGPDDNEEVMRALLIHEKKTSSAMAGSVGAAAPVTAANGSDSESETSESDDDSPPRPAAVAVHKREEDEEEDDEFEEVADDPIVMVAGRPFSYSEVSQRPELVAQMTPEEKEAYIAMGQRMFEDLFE
Chain of UniProt Q9BUJ2 (Q9BUJ2 whole entry, looked up): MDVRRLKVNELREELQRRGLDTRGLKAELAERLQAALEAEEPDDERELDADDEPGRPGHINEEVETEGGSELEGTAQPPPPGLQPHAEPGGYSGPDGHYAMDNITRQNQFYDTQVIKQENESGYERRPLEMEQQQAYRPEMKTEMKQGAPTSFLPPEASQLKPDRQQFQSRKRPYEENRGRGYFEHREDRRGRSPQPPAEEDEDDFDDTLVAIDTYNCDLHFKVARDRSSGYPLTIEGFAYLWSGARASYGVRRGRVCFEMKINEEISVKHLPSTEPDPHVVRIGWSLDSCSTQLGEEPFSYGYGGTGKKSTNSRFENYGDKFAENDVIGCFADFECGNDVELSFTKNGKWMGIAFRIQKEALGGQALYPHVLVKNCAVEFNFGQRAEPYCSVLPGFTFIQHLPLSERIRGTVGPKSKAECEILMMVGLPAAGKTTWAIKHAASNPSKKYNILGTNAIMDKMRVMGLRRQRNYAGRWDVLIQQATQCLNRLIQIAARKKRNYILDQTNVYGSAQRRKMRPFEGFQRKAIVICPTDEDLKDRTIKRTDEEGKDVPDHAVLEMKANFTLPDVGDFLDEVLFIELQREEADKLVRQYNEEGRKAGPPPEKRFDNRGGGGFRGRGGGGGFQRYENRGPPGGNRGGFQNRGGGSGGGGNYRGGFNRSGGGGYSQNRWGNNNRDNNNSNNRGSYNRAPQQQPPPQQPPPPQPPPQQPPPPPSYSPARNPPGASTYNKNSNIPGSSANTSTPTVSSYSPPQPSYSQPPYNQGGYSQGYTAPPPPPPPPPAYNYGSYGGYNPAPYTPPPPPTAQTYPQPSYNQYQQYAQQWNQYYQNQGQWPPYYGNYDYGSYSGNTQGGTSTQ
Chain of UniProt Q96HJ9 (Q96HJ9 whole entry, looked up): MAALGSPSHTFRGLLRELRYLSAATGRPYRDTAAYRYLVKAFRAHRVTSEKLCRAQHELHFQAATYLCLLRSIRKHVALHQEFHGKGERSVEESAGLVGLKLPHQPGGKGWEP
Chain of UniProt Q6P3S6 (Q6P3S6 whole entry, looked up): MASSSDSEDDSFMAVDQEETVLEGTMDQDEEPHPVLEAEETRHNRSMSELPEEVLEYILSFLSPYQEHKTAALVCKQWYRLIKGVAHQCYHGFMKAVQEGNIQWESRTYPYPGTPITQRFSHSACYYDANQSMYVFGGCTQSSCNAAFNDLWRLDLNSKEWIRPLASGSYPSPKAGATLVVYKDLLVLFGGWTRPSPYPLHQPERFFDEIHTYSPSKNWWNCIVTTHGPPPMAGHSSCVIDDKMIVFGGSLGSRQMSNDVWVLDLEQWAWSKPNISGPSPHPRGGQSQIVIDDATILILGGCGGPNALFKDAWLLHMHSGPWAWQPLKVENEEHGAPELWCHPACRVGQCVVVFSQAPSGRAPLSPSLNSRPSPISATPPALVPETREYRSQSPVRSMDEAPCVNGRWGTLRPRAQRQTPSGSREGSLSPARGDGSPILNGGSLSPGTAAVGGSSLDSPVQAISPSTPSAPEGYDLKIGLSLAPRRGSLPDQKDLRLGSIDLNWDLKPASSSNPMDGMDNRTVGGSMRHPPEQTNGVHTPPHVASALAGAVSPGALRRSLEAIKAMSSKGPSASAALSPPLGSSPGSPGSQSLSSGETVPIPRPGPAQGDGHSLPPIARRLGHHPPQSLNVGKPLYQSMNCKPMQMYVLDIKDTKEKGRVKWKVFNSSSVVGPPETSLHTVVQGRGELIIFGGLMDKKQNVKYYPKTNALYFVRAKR
Chain of UniProt P22087 (P22087 whole entry, looked up): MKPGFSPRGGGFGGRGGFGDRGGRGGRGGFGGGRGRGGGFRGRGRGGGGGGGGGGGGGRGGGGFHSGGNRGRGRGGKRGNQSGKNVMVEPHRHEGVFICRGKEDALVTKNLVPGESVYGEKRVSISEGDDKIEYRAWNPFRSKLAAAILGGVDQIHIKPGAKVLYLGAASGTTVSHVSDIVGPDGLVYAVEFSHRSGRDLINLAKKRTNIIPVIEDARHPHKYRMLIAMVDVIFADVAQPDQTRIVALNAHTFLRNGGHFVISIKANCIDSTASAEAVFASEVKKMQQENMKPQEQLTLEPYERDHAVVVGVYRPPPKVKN
Chain of UniProt O15228 (O15228 whole entry, looked up): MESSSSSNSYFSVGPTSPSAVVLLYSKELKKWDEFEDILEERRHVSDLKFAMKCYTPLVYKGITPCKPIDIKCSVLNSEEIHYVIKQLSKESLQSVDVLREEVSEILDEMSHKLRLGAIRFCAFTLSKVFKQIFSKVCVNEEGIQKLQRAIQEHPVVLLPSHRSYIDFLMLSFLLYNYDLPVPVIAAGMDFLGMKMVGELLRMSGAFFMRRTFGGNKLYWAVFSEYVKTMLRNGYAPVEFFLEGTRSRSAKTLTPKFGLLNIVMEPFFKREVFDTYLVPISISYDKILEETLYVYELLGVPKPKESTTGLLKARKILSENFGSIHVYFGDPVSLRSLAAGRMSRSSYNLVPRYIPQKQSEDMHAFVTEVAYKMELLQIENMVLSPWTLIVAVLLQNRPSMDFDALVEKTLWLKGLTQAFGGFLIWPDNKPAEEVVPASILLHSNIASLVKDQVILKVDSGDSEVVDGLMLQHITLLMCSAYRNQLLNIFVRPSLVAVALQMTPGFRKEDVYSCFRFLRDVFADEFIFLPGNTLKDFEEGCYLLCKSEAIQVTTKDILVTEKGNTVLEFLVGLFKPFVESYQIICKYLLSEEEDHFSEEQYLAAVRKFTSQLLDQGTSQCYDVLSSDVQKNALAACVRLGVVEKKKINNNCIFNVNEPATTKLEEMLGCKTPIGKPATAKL
Chain of UniProt O60725 (O60725 whole entry, looked up): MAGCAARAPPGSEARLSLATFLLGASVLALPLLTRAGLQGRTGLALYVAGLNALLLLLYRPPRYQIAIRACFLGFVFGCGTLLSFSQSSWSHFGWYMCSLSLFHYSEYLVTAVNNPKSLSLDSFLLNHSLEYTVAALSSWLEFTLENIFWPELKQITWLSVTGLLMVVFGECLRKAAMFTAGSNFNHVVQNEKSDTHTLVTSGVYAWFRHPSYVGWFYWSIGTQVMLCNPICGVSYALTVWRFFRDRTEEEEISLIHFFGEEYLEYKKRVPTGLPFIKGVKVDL
Chain of UniProt P36969 (P36969 whole entry, looked up): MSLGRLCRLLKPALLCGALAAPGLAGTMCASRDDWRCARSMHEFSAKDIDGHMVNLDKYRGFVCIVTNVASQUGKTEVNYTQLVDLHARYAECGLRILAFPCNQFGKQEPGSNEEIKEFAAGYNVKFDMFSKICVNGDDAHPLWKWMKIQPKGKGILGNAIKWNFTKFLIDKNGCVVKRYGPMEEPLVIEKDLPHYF

As for HNRNPUL1 (UniProt Q9BUJ2), the log2 fold change was 0.022 with erlotinib; -0.009 in [1]; 0.018 in assay [2]; -0.012 in [3]; 0.001 in assay [4]; -0.01 in [5]. Also, the log2 fold change in assay [6] is 0.004; in [7] it was 0.014; in [8], 0.029; in assay [9] it was -0.048.
Regarding GALNT11 (UniProt Q8NCW6), the log2 fold change in the assay with erlotinib was 0.088; in [1], -0.019; in assay [2], 0.033; in assay [3] it was -0.009; in [4], 0.122; in assay [5], 0.118. In addition, the log2 fold change in assay [6] was -0.034; in assay [7], 0.043; in assay [8] it was -0.025; in [9], 0.014.
For FBL (UniProt P22087), the log2 fold change with erlotinib is 0.06; in [1] it was -0.153; in [2], -0.566 (active); in assay [3], 0.013; in [4], -0.102; in [5], 0.13. Also, the log2 fold change in assay [6] is -0.099; in assay [7] it was -0.091; in assay [8], 0.054; in assay [9], -0.117.
In the case of GNPAT (UniProt O15228), the log2 fold change in the assay with erlotinib is 0.067; in assay [1] it was 0.112; in assay [2], 0.075; in [3], -0.001; in assay [4] it was 0.073; in assay [5] it was 0.03. Moreover, the log2 fold change is 0.057 in assay [6], 0.019 in [7], -0.003 in [8] and 0.058 in assay [9].
Take GTF2E1 (UniProt P29083): the log2 fold change is 0.067 with erlotinib; 0.145 in [1]; 0.046 in assay [2]; -0.002 in assay [3]; 0.094 in [4]; 0.007 in assay [5]. Also, the log2 fold change in assay [6] was 0.025; in assay [7], 0.039; in [8], -0.076; in [9] it was 0.017.
Consider GTF3C4 (UniProt Q9UKN8), for which the log2 fold change with erlotinib was -0.016; in assay [1], 0.065; in assay [2], 0.026; in assay [3] it was 0.003; in assay [4], 0.025; in assay [5], -0.005. In addition, the log2 fold change in assay [6] was 0.003; in assay [7], -0.022; in [8] it was -0.026; in assay [9], 0.027.
Take FNTA (UniProt P49354): the log2 fold change with erlotinib is 0.245; in assay [1], -0.033; in assay [2] it was 0.116; in assay [3], -0.017; in assay [4], 0.075; in assay [5], -0.009. Moreover, the log2 fold change in [6] was 0.051; in assay [7], -0.034; in [8], 0.065; in assay [9] it was 0.106.
With GPX4 (UniProt P36969), the log2 fold change is -0.021 in the assay with erlotinib; 0.035 in assay [1]; -0.012 in assay [2]; 0.057 in [3]; -0.007 in [4]; 0.006 in assay [5]. The log2 fold change in [6] was 0.142; in assay [7], -0.063; in [8], -0.036; in [9] it was 0.058.
With HDAC7 isoform 5 (UniProt Q8WUI4), the log2 fold change with erlotinib was 0.025; in assay [1] it was 0.057; in [2] it was -0.08; in assay [3], 0.007; in assay [4], -0.126; in [5] it was -0.008. Also, the log2 fold change in assay [6] is -0.037; in assay [7], -0.171; in assay [8], -0.056; in [9], 0.025.
Consider HMGN2 (UniProt P05204), for which the log2 fold change in the assay with erlotinib is -0.02; in assay [1], -0.01; in [2], -0.255; in assay [3] it was 0.034; in assay [4], -0.125; in [5], -0.039. Further, the log2 fold change in assay [6] was -0.052; in [7] it was 0.059; in assay [8], 0.011; in assay [9] it was 0.019.
For the target FBXO42 (UniProt Q6P3S6), the log2 fold change with erlotinib was 0.026; in assay [1], -0.006; in assay [2], -0.002; in assay [3] it was 0.025; in assay [4], 0.025; in assay [5], 0.055. In addition, the log2 fold change in assay [6] was 0.051; in assay [7], -0.006; in assay [8], -0.05; in assay [9], -0.024.
As for ICMT (UniProt O60725), the log2 fold change was 0.059 with erlotinib; -0.081 in assay [1]; 0.015 in [2]; -0.001 in [3]; 0.214 in [4]; -0.064 in assay [5]. Also, the log2 fold change in [6] was 0.122; in assay [7], -0.038; in [8], -0.206; in [9], -0.032.
Turning to FMC1 (UniProt Q96HJ9), the log2 fold change in the assay with erlotinib is 0; in [1] it was 0.072; in assay [2], 0.083; in assay [3] it was 0.004; in [4] it was 0.108; in assay [5], -0.063. The log2 fold change in [6] is 0.319 (active); in [7] it was 0.001; in assay [8], -0.026; in assay [9], -0.042.
For the target GTF2B (UniProt Q00403), the log2 fold change is 0.069 with erlotinib; 0.136 in assay [1]; 0.048 in assay [2]; -0.035 in assay [3]; 0.149 in assay [4]; 0.027 in [5]. Further, the log2 fold change in assay [6] is -0.033; in assay [7] it was 0.01; in assay [8], -0.065; in assay [9] it was -0.046.
For the target FNTB (UniProt P49356), the log2 fold change was 0.488 (active) in the assay with erlotinib; 0.028 in assay [1]; 0.203 in assay [2]; 0.028 in assay [3]; 0.208 in assay [4]; -0.024 in assay [5]. In addition, the log2 fold change in [6] was 0.091; in [7], 0.107; in assay [8], 0.326; in assay [9], 0.065.
